Results on 32 compounds are retold here after PubChem BioAssay (NCATS).

“And” between values parts separate entries of the source, which are not always exact repeats. Equal entries are not always repeated. Inconclusive results are not listed. Where a structure was tested more than once in an assay, its records may differ in their call. The source made the active and inactive calls. Calls follow the shape of the dose curve; as a rule, active = well fitted inhibition curve with a large enough effect; inconclusive = small, poorly fitted or top-dose-only effect; inactive = flat fitted curve, though single readings scatter.
% is scaled to controls: 0 for no effect and ±100 for the full control effect; potency is read from the fitted curve at half-maximal effect.

This experiment deals with CRL-7250. The experiment is described as follows: Cytotoxic Profiling of Annotated Libraries Using Quantitative High-Throughput Screening (AID 1296008). Also: nearly all actives have a fitted effect of over 60% in size. As to conditions: Five cell lines viability, CellTiter-Glo ATP luminescence, 48-72 h; max response: stronger effect = lower value. A digest of the protocol:
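Compounds were pin-transferred onto cells and incubated 48 or 72 hr at 37 degree Celsius, 95% humidity. CellTiter-Glo was added, plates sat 10 min at room temperature, then ATP-coupled luminescence was imaged as the viability read-out.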
A general note: Cellular ATP, detected with luciferase, serves as a proxy for viable cell number.
With `COc1nccc(-c2c(-c3ccc(F)cc3)ncn2C2CCC(O)CC2)n1` (stereo not drawn), the max response is 2.19% (inactive) and -0.385% (inactive). Turning to `CNc1nc(Nc2ccc(C(=O)N3CCOCC3)cc2OC)ncc1Cl`, the max response is 2.63% (inactive) and -2.16% (inactive).

Consider `O=C1C(c2c(O)[nH]c3ccccc23)=Nc2ccccc21`, for which the compound was called inactive.

On to `COc1cc(Nc2nc3ccccc3nc2NS(=O)(=O)c2ccc(NC(=O)c3ccc(C)c(OC)c3)cc2)cc(OC)c1`, for which the max response is -27.1% (inactive) and -5.83% (inactive). The same measure, in the same setting: as for `COc1ccc(-c2ccc3ncc4c(c3c2)n(-c2ccc(N3CCNCC3)c(C(F)(F)F)c2)c(=O)n4C)cn1`, the figure is -103% (inactive). Take `NS(=O)(=O)c1cc(Cl)c(Cl)c(S(N)(=O)=O)c1`: the max response was 0.0999% (inactive) and the compound was called inactive.

In the case of `CN1C(=O)C(Cc2c[nH]c3ccccc23)NC1=S` (stereo not drawn), the max response was 3.65% (inactive) and -1.79% (inactive). For the compound `CN1c2ccccc2C(=O)N2CCc3c([nH]c4ccccc34)C21` (stereo not drawn), the max response was 4.95% (inactive). Take `CNC(=O)c1c(-c2ccc(F)cc2)oc2cc(N(CCO)S(C)(=O)=O)c(C3CC3)cc12`: the Potency is 11.8 µM (active) and the max response is -2.04% (inactive).

In the case of `CC1CCN(c2cc(N3CCN(C)CC3)ccc2NC(=O)c2cc(C#N)c[nH]2)CC1`, the call was inactive. For the compound `COc1ccnc(CS(=O)c2nc3ccc(OC(F)F)cc3[nH]2)c1OC` (stereo not drawn), the max response was 3.58% (inactive). Turning to `c1cc(OCCN2CCCCC2)cc(-c2n[nH]c3ccc(-c4ncn[nH]4)cc23)c1`, the max response is -3.49% (inactive) and the result was inactive. Regarding `CCOC(=O)[C@H](CCc1ccccc1)N[C@@H](C)C(=O)N1CCCC1C(=O)O` (stereo partly drawn), the max response was 3.69% (inactive). In the case of `O=C(CO)N1CCC(c2[nH]nc(-c3ccc(Cl)cc3)c2-c2ccncn2)CC1`, the max response was 0.635% (inactive) and -7.11% (inactive). Turning to `Cc1ccccc1-n1c(Cn2nc(-c3cccc(O)c3)c3c(N)ncnc32)nc2cccc(C)c2c1=O`, the Potency was 2.64 µM (active) and the compound was classed as inactive. `CC(C)(OCc1nn(Cc2ccccc2)c2ccccc12)C(=O)O`: the max response is 1.06% (inactive) and the compound was classed as inactive.

For `Nc1ccc(-c2ccc3ncc4ccc(=O)n(-c5cccc(C(F)(F)F)c5)c4c3c2)cn1`, the Potency is 0.0461 µM (active) and the max response is -76.7% (inactive). In the case of `Cc1ccccc1C(C(=O)NC1CCCCC1)N(C(=O)CNc1ccc(C#N)cc1)c1cccc(F)c1` (stereo not drawn), the max response is 4.34% (inactive) and the outcome was inactive. For `O=c1cc(-c2ccc(O)c(O)c2)oc2cc(O)cc(O)c12`, the max response was 4.28% (inactive). On the same count and under the same terms, to `COc1nc(C)cnc1NS(=O)(=O)c1cccnc1-c1ccc(-c2nnco2)cc1` belongs 1.92% (inactive) and 1.59% (inactive).

As to `O=C(c1ccc(C(=O)N2CCC(N3CCCC3)CC2)c(Nc2ccccc2)c1)N1CCC(N2CCCC2)CC1`, the max response is -2.66% (inactive) and 0.948% (inactive). In the case of `CC(C)CNc1ccnc(NCc2csc(-c3ccccc3)n2)n1`, the Potency was 1.3 µM (active) and the max response was -19.9% (inactive). `Clc1ccc(C2(c3ccc(-c4cn[nH]c4)cc3)CCNCC2)cc1`: the Potency was 3.72 µM (active) and 7.31 µM (active). As to `CC1=C(C(=O)Nc2cc3cn[nH]c3cc2F)C(c2ccc(C(F)(F)F)cc2)CC(=O)N1` (stereo not drawn), the max response is 1.25% (inactive) and the compound was called inactive. With `CC(=O)N1CCN(c2ccc(OCc3nn(C)c(C)c3-c3cccc4c(CCCOc5cc(C)c(Cl)c(C)c5)c(C(=O)O)n(Cc5cccnc5)c34)cc2)CC1`, the max response is 4.49% (inactive). Regarding `c1ccc(CNc2nc(N3CCOc4ccccc43)nc3c2CCCC3)cc1`, the max response was 3.99% (inactive) and the result was inactive. Take `Cn1c(=O)c(-c2c(Cl)cccc2Cl)cc2cnc(Nc3cccc(C(=O)O)c3)nc21`: the Potency is 1.16 µM (active). Consider `CCN1C[C@H](C)n2c(c(O)c3c(=O)n(Cc4ccc(F)c(Cl)c4)nc(C(=O)NC)c32)C1=O`, for which the max response was -6.85% (inactive) and the outcome was inactive. Take `COc1ccc(CCC(=O)Nc2nc3ccc(Cl)cc3s2)cc1OC`: the max response was 1.51% (inactive) and -1.65% (inactive). Turning to `Cc1cc2c(cc1C1(c3ccc(C(=O)O)cn3)CC1)C(C)(C)CCC2(C)C`, the outcome was inactive. Consider `COc1cc2ncnc(Nc3cc(Br)c(O)c(Br)c3)c2cc1OC`, for which the max response is -9.02% (inactive) and 1.18% (inactive). The same measure, in the same setting: as for `O=C(O)CCNc1cc(N2CCc3ccccc3CC2)nc(-c2ccccn2)n1`, the figure is -1.59% (inactive) and -1.08% (inactive) and -1.74% (inactive).
